Measured values taken from PubChem BioAssay (NCI).
Compounds without any hit were thinned out: in the full panel of roughly 79,000, 15% have a hit. Rule as the data show it: active = growth inhibition above about 70%; inactive = the rest.

Legend:
[1] = NCI Yeast Anticancer Drug Screen. Data for the rad50 strain (AID 155);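 also: 0% = growth of vehicle-only cultures of the same strain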; details: S. cerevisiae rad50 strain growth inhibition; at 50.0 µM; active compounds read high
Procedure, shortened: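 DNA repair mutant yeast, compound exposure, growth read-out; inhibition is taken relative to vehicle.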

[2] = NCI Yeast Anticancer Drug Screen. Data for the mec2-1 strain (AID 157); details: S. cerevisiae mec2-1 strain, at 50.0 µM, active compounds read high
Procedure, shortened: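 Yeast mec2-1 mutant treated with compound. Readout: growth inhibition vs vehicle controls.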

[3] = NCI Yeast Anticancer Drug Screen. Data for the sgs1 mgt1 strain (AID 161);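 also: 0% = growth of cultures given vehicle only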; details: S. cerevisiae sgs1 mgt1 strain, at 50.0 µM, active compounds read high
Procedure, shortened: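 Mutant yeast exposed to compound; growth scored against vehicle-only wells.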

[4] = NCI Yeast Anticancer Drug Screen. Data for the cln2 rad14 strain (AID 165);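 also: 0% = growth equal to vehicle treated cultures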; details: S. cerevisiae cln2 rad14 strain, at 50.0 µM, active compounds read high
Procedure, shortened: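 cln2 rad14 yeast strain; compound exposure; growth inhibition read vs vehicle controls.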

[5] = NCI Yeast Anticancer Drug Screen. Data for the bub3 strain (AID 167); details: S. cerevisiae bub3 mutant strain, at 50.0 µM, active compounds read high
Procedure, shortened: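 In this screen, a yeast mutant lacking normal mitotic checkpoint function is challenged with compound. Relative growth versus vehicle gives the inhibition value.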

[6] = NCI Yeast Anticancer Drug Screen. Data for the mlh1 rad18 strain (AID 175); details: S. cerevisiae mlh1 rad18 strain growth inhibition; at 50.0 µM; active compounds read high
Procedure, shortened: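 Yeast w/ defined DNA-repair lesions; compound exposure; growth vs vehicle controls → % inhibition.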

Measured: growth inhibition

CC(=O)OCC1OC(n2nnc(CCl)c2CCl)C(OC(C)=O)C(OC(C)=O)C1OC(C)=O (configuration not stated)
inactive: [1] 38.5% | [2] 8.7% | [3] 0.5% | [4] -3.15% | [5] -0.25% | [6] 8.45%

Cc1cc(NS(=O)(=O)c2ccc(NC(=O)c3ccc(Cl)c4c(Nc5ccc(S(N)(=O)=O)cc5)c5ccccc5nc34)cc2)no1
inactive: [1] 34% | [2] 36.8% | [3] 33.5% | [4] 46.2% | [5] 31.4%

CCN(CC)CCO/N=C1\CC(c2ccc(OC)c(OC)c2)Oc2ccccc21 (configuration not stated)
inactive: [1] 3.8% | [2] 13.7% | [3] 2.65% | [4] 26.6% | [5] -9.85%

CCN(CC)CCOC(=O)c1c(C)cc(C)cc1C
inactive: [1] -6.3% | [2] -9.4% | [3] 4.9% | [4] -41.5% | [5] -15.6%

CCCC[N+](C)(C)CC[N+](C)(C)CCCC
inactive: [1] 4.25% | [2] -14.9% | [3] -10% | [4] -36.3% | [5] -1.4%

CC12CCC3[C@@H](CC3(C)C)C(O)(CCC1=O)C2 (some centres not stated)
inactive: [1] -10.4% | [2] -9.35% | [3] -10.8% | [4] -23.9% | [5] -5.35%

CC(=O)OCC(COC(C)=O)C(C)=O
inactive: [1] -7.35% | [2] -5.75% | [3] -8.5% | [4] 21.6% | [5] 4.65%

NC(N)=NC(N)=Nc1ccc(C(=O)O)cc1
inactive: [1] -7.4% | [2] 5.95% | [3] -26.8% | [4] -29.2% | [5] -68%

Fc1ccccc1N=Cc1ccc(C=Nc2ccccc2F)cc1
inactive: [1] 3.85% | [2] -11.2% | [3] 23.9% | [4] 21.3% | [5] 45.6%

Cc1ccc(S(=O)(=O)C(c2ccccc2)C(Br)C(=O)c2ccccc2)cc1 (configuration not stated)
inactive: [1] -0.25% | [2] 0.35% | [3] 18.2% | [4] 7.3% | [5] 1.55%

Cc1[nH]nc2c1NC(=O)OC2
inactive: [1] -3.1% | [2] -1.1% | [3] 1.5% | [4] -23.4% | [5] -8.15%

CN(C)/N=C\c1ccc(C(=O)O)cc1
inactive: [1] -4.35% | [2] 25.6% | [3] 8.5% | [4] -11.9% | [5] 28.3%

Cc1nn(C(=O)c2ccccc2O)c2c1C(c1ccc(O)cc1)SC(N)=N2 (configuration not stated)
inactive: [1] 16.1% | [2] 1.95% | [3] 29.4% | [4] 1.65% | [5] 43.6%

COC(OC)C1OC(C)(C)OC1C(OS(=O)(=O)c1ccc(C)cc1)C1COC(C)(C)O1 (configuration not stated)
inactive: [1] -14.7% | [2] -7.8% | [3] 6.45% | [4] 1.95% | [5] 1.6%

CCCCCCC(=O)/C=C/c1cccc(OCc2ccccc2)c1
inactive: [1] 32% | [2] 3.8% | [3] 13.3% | [4] 13.6% | [5] 18.4%

Cc1cc2ccccc2c2cc3ccccc3cc12
inactive: [1] -2.35% | [2] -6.4% | [3] 8.45% | [4] 11.8% | [5] -2.05%

COc1ccc(/C=C/c2cc(O)cc(OC3OC(CO)C(O)C(O)C3O)c2)cc1O (configuration not stated)
inactive: [1] -2.4% | [2] 10.5% | [3] -5.5% | [4] 7.55% | [5] 8.7%

CC1=CC(=O)C=CC1=Nc1ccc(N(C)C)cc1
inactive: [1] 19.3% | [2] 32.6% | [3] 47.9% | [4] 9.35% | [5] 39.4% | [6] 16.4%

CN=C1c2ccccc2C(=O)c2c1c(O)n(-c1ccccc1)c2O
inactive: [1] 27.9% | [2] 15.3% | [3] 20.9% | [4] 21.5% | [5] 29.4%

CC(C)c1cccc(C(C)C)c1NC1=CC(=O)C(=O)c2ccccc21
inactive: [1] -7.25% | [2] 14.4% | [3] -16.8% | [4] -0.2% | [5] 4.85%

COc1ccc(Cl)cc1C(O)CN1CCCCC1 (configuration not stated)
inactive: [1] -8.35% | [2] -11.9% | [3] -11.2% | [4] -37.5% | [5] 0.45%

C=CCNC(=S)NN(C)C
inactive: [1] -42% | [2] -16% | [3] -16.9% | [4] -51.5% | [5] -28.2%

O=C(O)c1cc(=O)[nH]c(=O)[nH]1
inactive: [1] -17.6% | [2] 0.05% | [3] -14.9% | [4] 7.05% | [5] -6.5%
